Shiga toxin inh: blocks Shiga toxin action in Vero cells. inhibition, % at 38.7 µM. Vero cells, Shiga toxin protein synthesis inhibition reporter. 290,000 compounds, 9.2% hits; in the data active means inhibition mostly above about 28%, no sharp cut-off; inactive means mostly below about 43%
Vaccinia mCherry: inhibitors of vaccinia virus infection (mCherry reporter signal). Vaccinia virus mCherry reporter infection, fluorescence. Potency, µM (series often up to 36.5 µM), usual class: inhibitors. 310,000 compounds, 0.63% hits; calls by dose curve; tested in A549 cells; further: nearly all actives have a fitted effect of over 35% in size
Marburg entry inh: Marburg virus entry inhibition. Marburg virus pseudotyped entry inhibition, cell reporter. 300,000 compounds, 1.8% hits. Potency, µM (series often up to 37.8 µM), actives largely listed as inhibitors; calls by dose curve; tested in HEK293 cells
CHX counter: counter-screen for Shiga toxin inhibitors: cycloheximide protein synthesis inhibition; cell reporter, cycloheximide protein synthesis inhibition counterscreen; max response, %; 300,000 compounds, 12% hits; AID 2314; in the data active means max response mostly above about 13%, no sharp cut-off; inactive means mostly below about 14%; further: read at 38.3 µM for the half of the compounds with a filed dose
VACV Venus inh: vaccinia inhibition (Venus reporter); Vaccinia virus Venus reporter expression, fluorescence; AID 720580; 330,000 compounds, 0.46% hits; Potency, µM (titrated, usually from 36.5 µM), usual class: inhibitors; calls by dose curve; tested in A549 cells; further: nearly all actives have a fitted effect of over 30% in size
LASV entry inh: Lassa virus entry inhibition; Lassa virus pseudotype entry inhibition, cell reporter; Potency, µM (titrated, usually from 37.9 µM), actives largely listed as inhibitors; 300,000 compounds, 1.2% hits; AID 540256; calls by dose curve; tested in HEK293 cells; further: nearly all actives have a fitted effect of over 50% in size
A number is an active result; - = inactive; ? = inconclusive; . = no result shown; ! = repeats disagree; [ ] = remark or other dose. The sample as a whole holds a higher share of hits than the screen did.

SMILES | Shiga toxin inh | Vaccinia mCherry | Marburg entry inh | CHX counter | VACV Venus inh | LASV entry inh
O=C(/C=C/c1ccccc1[N+](=O)[O-])Nc1cccnc1 | 45 | ? | ? | 36 | - | ?
CN(C)C(=S)c1ccc(N(C)C)cc1 | - | . | . | - | . | .
C=CCN1c2ccccc2[C@]23CCC(=O)N(CCOC)C2=NC(C(=O)OC)=C(C(=O)OC)[C@H]13 | . | . | - | . | . | ?
CC1CCN(C(=O)CN(c2ccc3c(c2)OCCO3)S(=O)(=O)c2ccccc2)CC1 | 53.8 | - | ? | 35.7 | - | -
CCCC1(C)C(C#N)(C#N)C1(C#N)C#N | . | . | 16.4µM | . | . | 4.11µM
CCN(c1ccccc1)S(=O)(=O)c1ccc(OC)c(NC(=O)c2ccccc2OC)c1 | . | - | - | . | - | -
CC(=O)N1CCN(C(=O)COC(=O)CNC(=O)c2ccccc2C)CC1 | . | - | - | . | - | -
COc1ccccc1C=NNc1nc(C)cc(=O)[nH]1 | . | - | - | . | - | -
O=C(CNc1ccc(F)cc1)c1ccccc1 | - | - | ? | 23 | - | -
Cc1nnc(SCC(=O)Nc2nsc(-c3ccc(C(C)(C)C)cc3)n2)s1 | - | - | . | 23.2 | - | .
NS(=O)(=O)c1ccc(NC(=O)CSc2nnc(NC3CC3)s2)cc1 | . | - | - | . | - | -
O=C(Nc1cccc(Cl)c1)c1ccc2nc(Cc3ccccc3)oc2c1 | . | - | . | . | - | ?
Nc1ccc2nc(N3CCOCC3)sc2c1 | 140 | - | . | 41 | - | .
CCNc1c2c(oc(=O)c1N)CCCC2 | . | . | - | . | . | .
COc1ccnc(Oc2ccccc2)c1C#N | - | - | - | - | - | -
Cc1cc(C)c(O)c(-c2cc(C(=O)Nc3cccnc3)[nH]n2)c1 | 98.0 | ? | ? | 29.5 | - | -
O=C(Nc1ccc(S(=O)(=O)Nc2ncccn2)cc1)C(F)(F)F | - | - | - | - | - | -
CCOc1ccccc1C1c2[nH]c3ccccc3c2C[C@H]2C(=O)N(C3CCN(Cc4ccccc4)CC3)CC(=O)N12 (stereo partly drawn) | - | - | 20µM | - | - | ?
CN(C)c1ccc(/C=N/NC(=O)c2ccc3nc[nH]c3c2)cc1 | 22.0 | - | - | 15.8 | - | -
COc1ccccc1NC(=O)CSc1oc(-c2ccc(F)cc2)nc1S(=O)(=O)c1ccc(Br)cc1 | . | 14.1µM | - | . | ? | -
CCc1ccc(C(=O)COC(=O)c2n[nH]c3ccccc23)cc1 | 87.0 | - | - | 47.5 | - | ?
[N-]=[N+]=NC1CC(CO)OC1n1ccc(=O)[nH]c1=O (stereo not drawn) | - | . | . | - | . | .
O=C(O)c1cc(NS(=O)(=O)c2ccc3ccccc3c2)ccc1O | - | . | . | - | . | .
c1ccc(Nc2ccc3c4c(cccc24)CC3)cc1 | - | . | - | - | . | -
COc1ccc(-n2c(SCC(=O)Nc3cc(C)on3)nc3c([nH]c4ccccc43)c2=O)cc1OC | - | - | ? | - | - | -
SMILES | Shiga toxin inh | Vaccinia mCherry | Marburg entry inh | CHX counter | VACV Venus inh | LASV entry inh
CC(C)C(=O)N1CCN(c2ccc(NC(=O)c3ccc([N+](=O)[O-])o3)cc2)CC1 | - | 10µM | - | 40.4 | 11.2µM | -
Cc1[nH]n(-c2ccccc2)c(=O)c1C=Nc1cccc(F)c1 | 57.1 | - | - | - | - | -
CCc1cc(C=NC2CCCCC2)c(O)s1 | 118.6 | - | ? | 66.5 | - | -
O=C(c1cccs1)N1C[C@@H](O)[C@@H](n2cc(C3CC3)nn2)C[C@@H]1c1ccccc1 | . | . | . | . | . | -
O=C(Nc1ccc(Cl)cn1)c1cnn2c1NC(=C1CC1)C=C2C(F)F | . | ? | . | . | - | .
Cn1c(CSc2ccccc2)c(C#N)c2ccccc21 | 81 | . | - | 43 | . | ?
Cc1ccc(-n2ncc3c(N4CCCCC4)ncnc32)cc1Cl | . | - | . | . | - | ?
Nc1nc(Cl)cc(N2CCC(c3cc(-c4ccc(Cl)cc4)n[nH]3)CC2)n1 | - | . | ? | - | . | 6.5µM
O=C(COc1ccc(S(=O)(=O)NC2CCCCC2)cc1)NCc1ccccn1 | - | - | - | - | - | -
CCOC(=O)N1CCC(Nc2ncnc3c2cnn3-c2ccc(Cl)cc2)CC1 | 119.6 | - | ? | 54.0 | - | -
Cn1c(/N=C/c2c(O)ccc3ccccc23)nc2ccccc21 | 81 | . | - | 69 | . | -
COc1cc(C2c3cc4c(cc3C(O)C3COC(=O)C23)OCO4)cc(OC)c1O (stereo not drawn) | . | 14µM | . | . | ? | .
O=[N+]([O-])c1cc(S(=O)(=O)NC2=NCCCCC2)ccc1NCC1CCCCC1 | - | . | . | - | . | .
O=C(CCS(=O)(=O)c1ccc(F)cc1)Nc1nnc(-c2cccs2)o1 | . | ? | - | . | 13µM | -
O=C(CCc1ccc(S(=O)(=O)NC2CCCCC2)cc1)N(Cc1ccccc1)Cc1ccccc1 | - | ? | 13µM | - | ? | ?
CCS(=O)(=O)N1CCc2cc(C(=O)Nc3ccc(C)c(Cl)c3)ccc21 | . | - | - | . | - | -
COc1ccccc1N1CCN(c2nc3ccc(C(=O)c4ccccc4)cc3n3c(C)nnc23)CC1 | . | - | . | . | - | -
Cc1cc(C2=CC(C)(c3cc(C)oc3C)Nc3nc(C(F)(F)F)nn32)c(C)o1 (stereo not drawn) | 41 | . | - | 28 | . | .
Brc1cnc(OCc2ccccc2)nc1OCc1ccccc1 | . | - | - | . | - | -
CCOC(=O)N1CCC(N(C(=O)Nc2ccc(CC)cc2)C(C)CC)CC1 (stereo not drawn) | - | - | - | 14 | - | -
Cc1ccc(S(=O)(=O)c2c(C)nn(C(C)(C)C)c2OC(=O)c2cccs2)cc1 | - | . | ? | - | ? | 13µM
N#Cc1ccc[n+](CC(=O)c2ccc(NC(=O)c3ccccc3)cc2)c1 | 32 | . | . | - | . | .
COc1cccc(-n2ncc3c(NN=Cc4ccncc4)ncnc32)c1 | . | . | . | . | . | -

Screening data (PubChem BioAssay)
